Experiment [1] concerns XIP peptide (Xip251-270) binding. In words: XIP fragment 251-270 binding compounds – biochemical, small-molecule microarray, fluorescence 635/667 nm, 0.1 µg/mL protein, primary screen (AID 1182). The settings on record: fluorescent protein binding, 635 nm, higher = more signal, called active from +8 up or from −8 down.
Another experiment deals with XIP peptide (Xip251-270). The experiment is described as follows: compounds binding XIP fragment 251-270 – biochemical, small-molecule microarray, fluorescence 635/667 nm, 0.5 µg/mL protein, primary screen (AID 1183). The settings on record: fluorescence 635 nm, higher = more signal.
A short description of experiment [2]: blood-stage malaria parasite viability loss – strain 3D7, DAPI fluorescence, 100 nL, primary screen (AID 1184).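 Further: parasites grown inside human red blood cells in medium with human serum.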 Particulars: P. falciparum 3D7 growth, 3 d, higher = more signal.
Experiment [3] concerns the target Homeobox protein Hox-A13 (Mus musculus) (UniProt Q62424). In words: disruptors of Hoxa13 oligonucleotide interaction – biochemical, fluorescence polarization, labeled oligonucleotide, primary screen (AID 1185). Particulars: Hoxa13:DNA binding, 15 min, higher = more signal, called active from +8 up or from −8 down. Background: Polarisation of emitted light reports the rotation of a fluorescent probe.

Experiment [4] in a line: blockers of DNA damage checkpoint Chk1 activation – imaging, HeLa, hydroxyurea, phospho-Chk1 antibody, percent positive cells, primary screen (AID 1186). The settings on record: hydroxyurea-induced phospho-Chk1 immunofluorescence imaging, higher = more signal.
Experiment [5] is described as follows: blockers of DNA damage checkpoint Chk1 activation – imaging, HeLa, hydroxyurea, phospho-Chk1 nuclear intensity, primary screen (AID 1187). Particulars: hydroxyurea-induced phospho-Chk1 immunofluorescence imaging, higher = more signal.

Each structure is given as a SMILES string. Calls of active or inactive are those of the source. Unless noted, how the calls were made is not given here.

Homeobox protein Hox-A13 (Mus musculus), sequence (Q62424 whole entry, looked up): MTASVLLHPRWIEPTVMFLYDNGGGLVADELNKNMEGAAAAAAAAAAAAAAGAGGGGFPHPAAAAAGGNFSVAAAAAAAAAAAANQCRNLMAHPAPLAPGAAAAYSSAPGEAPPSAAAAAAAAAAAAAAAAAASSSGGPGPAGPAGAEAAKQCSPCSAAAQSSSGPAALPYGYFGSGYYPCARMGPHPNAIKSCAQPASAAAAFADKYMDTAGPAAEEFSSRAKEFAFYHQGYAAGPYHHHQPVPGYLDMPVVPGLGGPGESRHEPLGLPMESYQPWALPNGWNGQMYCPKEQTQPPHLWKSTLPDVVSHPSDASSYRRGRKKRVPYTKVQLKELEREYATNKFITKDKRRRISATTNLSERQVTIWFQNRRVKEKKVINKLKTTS

For `O=C1O[C@@H](c2ccccc2)[C@@H](c2ccccc2)N2[C@@H](c3ccccc3OCCO)[C@]3(C(=O)Nc4ccc(C#CCCO)cc43)[C@@H](C(=O)O)[C@H]12`, the composite z-score in experiment [1] was 0.106 (inactive); in the experiment with XIP peptide (Xip251-270), 0.842. Besides, the z-score was -1.69 in experiment [2], -5.33 (inactive) in experiment [3], 0.722 (inactive) in experiment [4] and 0.803 (inactive) in experiment [5].

Consider `COCCCNC(=O)[C@@]1(C)c2ccccc2C(=O)N(Cc2ccc(OC(F)(F)F)cc2)[C@H]1c1ccc(CO)cc1`, for which the composite z-score was 0.111 (inactive) in experiment [1] and 0.187 in the experiment on XIP peptide (Xip251-270). For the same compound, the z-score in experiment [2] is -0.313; in experiment [3] it was -2.89 (inactive); in experiment [4] it was -0.143 (inactive); in experiment [5], -0.339 (inactive).

`COc1ccccc1CN1C(=O)c2ccccc2[C@@]2(Cc3ccccc3N(C(C)C)C2=O)[C@@H]1c1ccc(CO)cc1`: the composite z-score was 0.496 (inactive) in experiment [1] and 0.854 in the experiment on XIP peptide (Xip251-270). Besides, the z-score in experiment [2] is 0.559; in experiment [3], -0.215 (inactive); in experiment [4] it was -0.014 (inactive); in experiment [5], 0.36 (inactive).

In the case of `CCc1cccc(NC(=O)O[C@H]2[C@H](OC(=O)Nc3ccc4c(c3)OCO4)[C@@H](OC(=O)Nc3ccc4c(c3)OCO4)[C@@H](OC)O[C@@H]2CO)c1`, the composite z-score is 0.0979 (inactive) in experiment [1] and -0.0177 with XIP peptide (Xip251-270). The z-score was -2.23 in experiment [2], -6.22 (inactive) in experiment [3], -0.313 (inactive) in experiment [4] and 0.165 (inactive) in experiment [5].

Turning to `COC(=O)[C@]1(CO)N=C(c2ccc(OCCCO)cc2)O[C@@H]1c1ccccc1N=[N+]=[N-]`, the composite z-score in experiment [1] was 0.816 (inactive); in the experiment with XIP peptide (Xip251-270), 0.812. The z-score in experiment [2] was -0.313; in experiment [3] it was -6.14 (inactive); in experiment [4] it was 0.0389 (inactive); in experiment [5], 0.0674 (inactive).

For `C=C(CCCC)C(=O)CC[C@@H](OC(C)=O)c1cccc(OCCO)c1`, the composite z-score in experiment [1] was -0.0399 (inactive); with XIP peptide (Xip251-270) it was 0.0194. Further, the z-score in experiment [2] was -1.47; in experiment [3], -3.72 (inactive); in experiment [4], 0.163 (inactive); in experiment [5], 0.0394 (inactive).

On to `COCC1=C2[C@@H](CCc3ccccc3)OB(O)C[C@@H]2n2c(=O)n(-c3ccccc3)c(=O)n2C1`, for which the figures for the composite z-score (in experiment [1]; in the experiment with XIP peptide (Xip251-270)) were -0.0712 (inactive) and 0.835, respectively. For the same compound, the z-score is 1.25 in experiment [2], -4.79 (inactive) in experiment [3], 0.0264 (inactive) in experiment [4] and -0.295 (inactive) in experiment [5].

As to `CCN(CC)c1ccc(N2CC=CC34O[C@@H]5/C=C\CCC(C)OC(=O)C5[C@H]3C(=O)N(CCCO)[C@@H]4C2=O)cc1` (stereo partly specified), the composite z-score in experiment [1] was 0.217 (inactive); with XIP peptide (Xip251-270) it was 0.974. Also, the z-score in experiment [2] was -0.0779; in experiment [3], -6.38 (inactive); in experiment [4], 0.0745 (inactive); in experiment [5], -0.0024 (inactive).

For `CCCCCCc1nc(CCCc2cc3c(c(CCCCCC)n2)[Si](C(C)C)(C(C)C)O[C@H]3c2ccccc2)cc2c1[Si](C(C)C)(C(C)C)O[C@H]2c1ccccc1`, the composite z-score was 0.285 (inactive) in experiment [1] and -0.307 in the experiment on XIP peptide (Xip251-270). Besides, the z-score in experiment [2] is -0.607; in experiment [3], -2.79 (inactive); in experiment [4], -0.0972 (inactive); in experiment [5], -0.202 (inactive).

For the compound `CCCCC(=C=CC[C@H](O)c1ccccc1OCCO)C[C@H](O)COCc1ccccc1`, the composite z-score was 1.03 (inactive) in experiment [1] and -0.765 in the experiment with XIP peptide (Xip251-270). The z-score in experiment [2] is -1.21; in experiment [3], -4.61 (inactive); in experiment [4], -0.15 (inactive); in experiment [5], 0.18 (inactive).

Consider `NC(=O)NCC#Cc1ccc2c(c1)[C@]1(C(=O)N2)[C@H](c2ccc(O)cc2)N2[C@H](c3ccccc3)[C@H](c3ccccc3)OC(=O)[C@H]2[C@@H]1C(=O)N1CCCCCCC1`, for which the composite z-score was 0.145 (inactive) in experiment [1] and 0.469 with XIP peptide (Xip251-270). The z-score in experiment [2] is 0.308; in experiment [3], 1.52 (inactive); in experiment [4], -0.374 (inactive); in experiment [5] it was -0.693 (inactive).

For the compound `O=C1O[C@@H](c2ccccc2)[C@@H](c2ccccc2)N2[C@@H](c3ccc(O)cc3)[C@]3(C(=O)Nc4ccccc43)[C@@H](C(=O)O)[C@H]12`, the composite z-score in experiment [1] was 1.27 (inactive); in the experiment with XIP peptide (Xip251-270) it was 0.632. Besides, the z-score in experiment [2] was -1.73; in experiment [3], -4.72 (inactive); in experiment [4], 0.482 (inactive); in experiment [5], 0.166 (inactive).

As to `CCOC(=O)C[C@H]1[C@H](OC(=O)c2ccc(C(=O)c3ccccc3)cc2)[C@@H](NC(=O)c2ccc(-c3ccccc3)cc2)c2cc(OCCCO)ccc2N1C(=O)c1ccc2ccccc2n1`, the results for the composite z-score (in experiment [1]; in the experiment with XIP peptide (Xip251-270)) were 1.25 (inactive) and 0.388, respectively. The z-score in experiment [2] is -1.04; in experiment [3], -0.834 (inactive); in experiment [4], -0.916 (inactive); in experiment [5], -0.596 (inactive).

For `COCCOC(=O)N1C(=O)[C@@]2(c3cc(C#Cc4ccc(OC)cc4)ccc31)[C@H](C(=O)N1CCN(c3ncccn3)CC1)[C@H]1C(=O)O[C@H](c3ccccc3)[C@H](c3ccccc3)N1[C@@H]2c1ccc(OCCO)cc1`, the composite z-score in experiment [1] was 0.115 (inactive); in the experiment with XIP peptide (Xip251-270), 0.43. In addition, the z-score in experiment [2] is -1.49; in experiment [3], 1.38 (inactive); in experiment [4] it was -0.102 (inactive); in experiment [5] it was -0.0346 (inactive).

As to `O=C(CS)NCCCCCNC(=O)[C@@H]1C[C@@H]2C(=O)N[C@@H](Cc3ccccc3)C(=O)N2[C@@H]1c1ccc(O)cc1`, the composite z-score in experiment [1] is 0.508 (inactive); in the experiment with XIP peptide (Xip251-270), 0.562. The z-score in experiment [2] is -0.14; in experiment [3], -2.5 (inactive); in experiment [4], 0.83 (inactive); in experiment [5] it was 0.886 (inactive).

As to `CCCC[C@@H]1C[C@H]1[C@@H](NS(=O)(=O)c1cccc2cccnc12)c1ccc(-c2ccccc2)cc1`, the composite z-score was -0.111 (inactive) in experiment [1] and -0.239 in the experiment with XIP peptide (Xip251-270). For the same compound, the z-score was -0.299 in experiment [2], -0.507 (inactive) in experiment [3], -0.121 (inactive) in experiment [4] and 0.189 (inactive) in experiment [5].

These data come from PubChem BioAssay.
